The list is not random: actives were taken first. Their share in the collection is about 16%.
TDP1 inh: qHTS Assay for Inhibitors of Tyrosyl-DNA Phosphodiesterase (TDP1) | hit rate 0.28% among 350,000 | Potency, µM (highest dose often 130 µM), most hits filed as inhibitors | recombinant TDP1, AlphaScreen DNA substrate cleavage | Tyrosyl-DNA phosphodiesterase 1 (Homo sapiens), Q9NUW8; also: nearly all actives have a fitted effect of over 40% in size
Target sequence (Q9NUW8 whole entry, looked up): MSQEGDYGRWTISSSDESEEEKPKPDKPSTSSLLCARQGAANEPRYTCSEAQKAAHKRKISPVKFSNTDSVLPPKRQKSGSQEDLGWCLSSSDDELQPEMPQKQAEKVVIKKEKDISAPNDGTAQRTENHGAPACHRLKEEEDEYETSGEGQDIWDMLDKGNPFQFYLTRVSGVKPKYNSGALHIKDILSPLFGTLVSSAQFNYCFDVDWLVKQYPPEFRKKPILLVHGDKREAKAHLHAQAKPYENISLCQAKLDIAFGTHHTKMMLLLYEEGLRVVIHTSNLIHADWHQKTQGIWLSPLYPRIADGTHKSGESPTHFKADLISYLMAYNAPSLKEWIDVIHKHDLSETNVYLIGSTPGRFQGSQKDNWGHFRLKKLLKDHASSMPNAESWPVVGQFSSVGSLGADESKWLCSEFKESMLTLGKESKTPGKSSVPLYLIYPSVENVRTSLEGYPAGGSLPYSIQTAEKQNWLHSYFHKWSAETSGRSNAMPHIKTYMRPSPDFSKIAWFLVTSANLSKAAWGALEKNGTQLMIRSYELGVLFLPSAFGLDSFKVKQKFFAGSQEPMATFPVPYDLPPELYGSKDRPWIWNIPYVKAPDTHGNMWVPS
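Recombinant E. coli-expressed Tdp1 (1 nM) preincubated with compound 15 min at RT, then 5'-biotin/3'-phosphotyrosine-FITC DNA substrate (15 nM) added for 5 min. AlphaScreen beads (10 ug/ml) added, 10 min RT; tyrosine-FITC cleavage read as signal loss.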
DT40 TDP1 CPT: qHTS for Inhibitors of human tyrosyl-DNA phosphodiesterase 1 (TDP1): qHTS in cells in presence of CPT; chicken DT40 Tdp1-/-;hTDP1 cells + 20 nM CPT, ATP luminescence, 48 h; Potency, µM (titrated, usually from 46.2 µM), usual class: inhibitors; hit rate 12% among 420,000; also: nearly all actives have a fitted effect of over 55% in size
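Cell growth measured by CellTiter-Glo luminescence after a minimum 48 h, 37 C compound exposure with 20 nM CPT in Tdp1-knockout DT40 cells stably expressing hTDP1, seeded 400/well; qHTS titration format.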
uPA surface inh: qHTS for Inhibitors of Cell Surface uPA Generation; AID 540303, 2011; Potency, µM (doses to about 38.3 µM), most hits filed as inhibitors; cell surface uPA generation assay, qHTS; hit rate 0.31% among 330,000; active = well fitted inhibition curve with a large enough effect; inconclusive = small, poorly fitted or top-dose-only effect; inactive = no such curve, though single readings can be large or run the other way; tested in mouse RAW 264.7 cells; also: nearly all actives have a fitted effect of over 55% in size
miR-21 act: qHTS Assay for Modulators of miRNAs and/orActivators of miR-21; HeLa miR-21 FLuc reporter, luciferase, 48 h; Potency, µM (doses to about 38.3 µM), usual class: activators; 340,000 tested, under 10 active; AID 2288, 2010;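 also: miR-21 action dims this reporter so a rising signal means less miR-21 action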
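Using DMEM plus 10% FBS, HeLa miR-21-FLuc cells are incubated with test compounds (final up to about 40uM) for 48 hours; firefly luciferase signal is then imaged following reagent-mediated lysis.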
DT40 TDP1 no CPT: qHTS for Inhibitors of human tyrosyl-DNA phosphodiesterase 1 (TDP1): qHTS in cells in absence of CPT. DT40 Tdp1-/- hTDP1 cells, no CPT, ATP luminescence, 48 h. Potency, µM (titrated, usually from 46.2 µM), actives largely listed as inhibitors. hit rate 15% among 420,000; also: nearly all actives have a fitted effect of over 55% in size
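Chicken DT40 Tdp1-/- cells complemented with human TDP1, screened without camptothecin (DMSO vehicle only), 400 cells/well. Compounds pin-transferred, cells incubated at 37 °C for at least 48 hr. Growth read as ATP-dependent luminescence (CellTiter-Glo, 30 min at RT).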
Each line names hits and unclear results; the compound was inactive in the other large screens. Unless noted, calls follow the shape of the dose curve; as a rule, active = well fitted curve in the direction sought with a large enough effect; inconclusive = small, poorly fitted or top-dose-only effect, or another doubt; inactive = no such curve, though single readings can be large; an effect the other way counts as inactive or inconclusive.

O=C(O)Cn1nncc1-c1ccc(C(F)(F)F)cc1	none (no result: TDP1 inh, uPA surface inh, miR-21 act)
COc1ccc(C2(c3ccc(OC(C)=O)cc3OC(C)=O)CC(c3ccccc3)NC(=S)N2)cc1 (configuration not stated)	DT40 TDP1 CPT inconclusive, uPA surface inh inconclusive, DT40 TDP1 no CPT inconclusive
Cc1ccc(NC(=O)/C(=C/c2cccc([N+](=O)[O-])c2)NC(=O)C2CCCCC2)c(C)c1	DT40 TDP1 CPT inconclusive, DT40 TDP1 no CPT inconclusive
COCCNc1nc(Nc2ccc(Cl)cc2F)c2sccc2n1	DT40 TDP1 CPT 13µM, DT40 TDP1 no CPT 16.4µM (no result: TDP1 inh, uPA surface inh, miR-21 act)
O=C(CN1CCN(c2ccc(Cl)cc2)CC1)Nc1ccc(F)c(F)c1	DT40 TDP1 CPT inconclusive, DT40 TDP1 no CPT inconclusive
CCOc1[nH]n(-c2ccccc2)c(=O)c1C=Nc1ccccc1	DT40 TDP1 CPT 6.51µM, uPA surface inh 6.31µM, DT40 TDP1 no CPT 5.8µM
CCc1c(-c2ccccc2F)ncn1Cc1cccc(-c2ccccc2)c1	DT40 TDP1 CPT 2.6µM, DT40 TDP1 no CPT 2.6µM (no result: TDP1 inh, uPA surface inh, miR-21 act)
FC(F)(F)c1cnc(C(c2ccccc2)c2ncn[nH]2)c(Cl)c1 (configuration not stated)	none
Cc1ccc2[nH]c(O)c(N=NC(=O)c3ccc(NS(=O)(=O)c4cccs4)cc3)c2c1	DT40 TDP1 CPT 15µM, DT40 TDP1 no CPT inconclusive (no result: TDP1 inh)
COc1ccccc1C(=O)Nc1ccc2c(c1)CN(C(=O)CSC)CC2	DT40 TDP1 CPT inconclusive, DT40 TDP1 no CPT inconclusive
O=C(c1ccc2c(=O)n(CCc3ccccc3)c(=O)[nH]c2c1)N1CCN(c2ccccc2)CC1	DT40 TDP1 CPT inconclusive, DT40 TDP1 no CPT inconclusive
COc1ccc(CN2C(=O)CCC2(C)c2nnnn2C2CCCCC2)cc1 (configuration not stated)	DT40 TDP1 no CPT inconclusive (no result: TDP1 inh, uPA surface inh, miR-21 act)
Cc1ccc(CN2CC(C(=O)OCc3ccccc3Cl)CC2=O)cc1 (configuration not stated)	none (no result: TDP1 inh, miR-21 act)
CCCCC1=CC2=C(c3ccco3)C(=O)C(C)(OC(=O)c3ccc(OC)cc3)C(=O)C2=CN1C1CC1 (configuration not stated)	DT40 TDP1 CPT inconclusive
C[C@H]1CN([C@@H](C)CO)C(=O)CCCn2nncc2CO[C@@H]1CN(C)Cc1ccc(-c2ccccc2)cc1	DT40 TDP1 CPT 9.2µM, DT40 TDP1 no CPT 10µM (no result: TDP1 inh, uPA surface inh, miR-21 act)
Cc1cccc(C)c1NC(=O)C(=O)NCC(c1cccnc1)N1CCc2ccccc21 (configuration not stated)	DT40 TDP1 CPT 15µM, DT40 TDP1 no CPT 13µM (no result: uPA surface inh)
COc1cc(C(=O)OCCN2CCOCC2)cc(OC)c1OC	none
O=C1CC(c2cc([N+](=O)[O-])ccc2Cl)c2c(ccc3ccccc23)N1 (configuration not stated)	DT40 TDP1 CPT 16µM, DT40 TDP1 no CPT 15µM
O=C(NCC1(N2CCOCC2)CCCCC1)c1cnn(-c2nccc(-c3cccs3)n2)c1C1CC1	DT40 TDP1 CPT inconclusive, DT40 TDP1 no CPT 21µM (no result: TDP1 inh, uPA surface inh, miR-21 act)
CCC(=O)NC(c1ccc(OC)c(OC)c1)c1cc(Cl)c2cccnc2c1O (configuration not stated)	DT40 TDP1 CPT 4.1µM, miR-21 act inconclusive, DT40 TDP1 no CPT 4.6µM
CCOCCC(=O)Nc1ccc2c(c1)c(=O)n(C)n2CC=C(C)C	DT40 TDP1 CPT 5.2µM, DT40 TDP1 no CPT 2.9µM (no result: TDP1 inh, uPA surface inh, miR-21 act)
CC1CCN(C(=O)Cn2cc(SCc3ccccc3)c3ccccc32)CC1	DT40 TDP1 CPT 20.6µM, DT40 TDP1 no CPT 16.4µM (no result: uPA surface inh)
Cc1ccccc1CSc1cn(CC(=O)N2CCCC2)c2ccccc12	DT40 TDP1 CPT inconclusive, DT40 TDP1 no CPT inconclusive (no result: uPA surface inh)
CCCc1nn2c(=O)cc(COC(=O)c3ccc(NC(=O)C4CCCCC4)cc3)nc2s1	DT40 TDP1 CPT inconclusive, DT40 TDP1 no CPT inconclusive (no result: uPA surface inh)
Cc1ccccc1OCC(=O)Nc1ccccc1N1CCCCC1	DT40 TDP1 CPT inconclusive, DT40 TDP1 no CPT 20.6µM (no result: uPA surface inh)
CCCOC1CCCN(C(=O)CCc2nnc(-c3ccc4c(c3)OCO4)o2)C1 (configuration not stated)	none
CCC1(c2ccc(F)cc2)NC(=O)N(CC(=O)NC2CCCC(C)C2C)C1=O (configuration not stated)	DT40 TDP1 CPT inconclusive, DT40 TDP1 no CPT inconclusive (no result: miR-21 act)
CCc1ccc(/C=N/Nc2nn[nH]n2)cc1	none
CCOc1ccc(CCNC(=O)c2ccc3c(Cl)c4c(nc3c2)CCCC4)cc1	DT40 TDP1 CPT inconclusive, DT40 TDP1 no CPT 23µM (no result: uPA surface inh)
COc1ccc2nc(N3CCCC(C(=O)NCCCN4CCN(C)CC4)C3)sc2c1 (configuration not stated)	none
Cc1cccc(N(CC(=O)NCCc2ccccc2)C(=O)c2csnn2)c1	none
CC(C)COC(=O)C(C#N)c1nc2ccccc2nc1N1CCN(Cc2ccccc2)CC1 (configuration not stated)	DT40 TDP1 CPT inconclusive, DT40 TDP1 no CPT inconclusive
CC(C)(C)NC(=O)C(c1ccc(F)cc1)N(C(=O)CCC(=O)Nc1ccccn1)C1CCCC1 (configuration not stated)	none
COc1ccccc1CNC(=O)[C@H](C)N1C(=O)N2CCc3c([nH]c4ccccc34)[C@@]2(C)C1=O	DT40 TDP1 CPT 29µM, DT40 TDP1 no CPT 18µM (no result: TDP1 inh)
CC(C)[C@@H](CC(=O)N[C@@H]1CCNC[C@H]1C(=O)N[C@H](CC(=O)N[C@@H](CCC(=O)O)CC(=O)O)Cc1c[nH]c2ccccc12)NC(=O)C[C@H](Cc1c[nH]c2ccccc12)NC(=O)[C@@H]1CCCC[C@H]1N	none (no result: DT40 TDP1 CPT, uPA surface inh, miR-21 act, DT40 TDP1 no CPT)
Cc1ccc(-c2csc3nc[nH]c(=S)c23)cc1	DT40 TDP1 CPT 3.3µM, DT40 TDP1 no CPT 5.2µM
O=C(CSc1ncnc2c1oc1ccccc12)Nc1cccc(Cl)c1	DT40 TDP1 CPT inconclusive
CCNC(=S)NNC(=O)CCn1cc(C)cn1	none
Cc1ccc2nc(NCc3ccccc3)c(C=O)c(=O)n2c1	none
COc1ccc(C)cc1NC(=S)NN1CCN(C)CC1	none
COC(=O)c1ccc2nc(-c3ccc(C#N)cc3)c(Cc3cccc(F)c3)n2c1	DT40 TDP1 CPT 15µM, DT40 TDP1 no CPT 18µM (no result: TDP1 inh, uPA surface inh, miR-21 act)
Cc1ccc(C2(c3ccc(C)cc3)CC2C(=O)Nc2ccc([N+](=O)[O-])cc2O)cc1 (configuration not stated)	DT40 TDP1 CPT 3.66µM, DT40 TDP1 no CPT 2.59µM
COc1ccc(C2CC3(CC(C)(C)NC(SC)=N3)Oc3cc(O)cc(C)c32)cc1 (configuration not stated)	DT40 TDP1 CPT 4.61µM, DT40 TDP1 no CPT 5.17µM
O=C(Nc1cccc(C(=O)OCc2cc(=O)n3ccsc3n2)c1)c1ccc(F)cc1	none (no result: uPA surface inh)

Source: PubChem (National Center for Advancing Translational Sciences (NCATS))
